KDM5B inh: blocks human KDM5B histone demethylase activity; Potency, µM (top dose mostly 57.7 µM), actives largely listed as inhibitors; KDM5B demethylase, FDH-coupled NADH fluorescence (FDH is formaldehyde dehydrogenase); 2.6% of 220,000 active; Q9UGL1; active = well fitted inhibition curve with a large enough effect; also: 0% is about no effect; nearly all actives have a fitted effect of over 70% in size
Target sequence (Q9UGL1 whole entry, looked up): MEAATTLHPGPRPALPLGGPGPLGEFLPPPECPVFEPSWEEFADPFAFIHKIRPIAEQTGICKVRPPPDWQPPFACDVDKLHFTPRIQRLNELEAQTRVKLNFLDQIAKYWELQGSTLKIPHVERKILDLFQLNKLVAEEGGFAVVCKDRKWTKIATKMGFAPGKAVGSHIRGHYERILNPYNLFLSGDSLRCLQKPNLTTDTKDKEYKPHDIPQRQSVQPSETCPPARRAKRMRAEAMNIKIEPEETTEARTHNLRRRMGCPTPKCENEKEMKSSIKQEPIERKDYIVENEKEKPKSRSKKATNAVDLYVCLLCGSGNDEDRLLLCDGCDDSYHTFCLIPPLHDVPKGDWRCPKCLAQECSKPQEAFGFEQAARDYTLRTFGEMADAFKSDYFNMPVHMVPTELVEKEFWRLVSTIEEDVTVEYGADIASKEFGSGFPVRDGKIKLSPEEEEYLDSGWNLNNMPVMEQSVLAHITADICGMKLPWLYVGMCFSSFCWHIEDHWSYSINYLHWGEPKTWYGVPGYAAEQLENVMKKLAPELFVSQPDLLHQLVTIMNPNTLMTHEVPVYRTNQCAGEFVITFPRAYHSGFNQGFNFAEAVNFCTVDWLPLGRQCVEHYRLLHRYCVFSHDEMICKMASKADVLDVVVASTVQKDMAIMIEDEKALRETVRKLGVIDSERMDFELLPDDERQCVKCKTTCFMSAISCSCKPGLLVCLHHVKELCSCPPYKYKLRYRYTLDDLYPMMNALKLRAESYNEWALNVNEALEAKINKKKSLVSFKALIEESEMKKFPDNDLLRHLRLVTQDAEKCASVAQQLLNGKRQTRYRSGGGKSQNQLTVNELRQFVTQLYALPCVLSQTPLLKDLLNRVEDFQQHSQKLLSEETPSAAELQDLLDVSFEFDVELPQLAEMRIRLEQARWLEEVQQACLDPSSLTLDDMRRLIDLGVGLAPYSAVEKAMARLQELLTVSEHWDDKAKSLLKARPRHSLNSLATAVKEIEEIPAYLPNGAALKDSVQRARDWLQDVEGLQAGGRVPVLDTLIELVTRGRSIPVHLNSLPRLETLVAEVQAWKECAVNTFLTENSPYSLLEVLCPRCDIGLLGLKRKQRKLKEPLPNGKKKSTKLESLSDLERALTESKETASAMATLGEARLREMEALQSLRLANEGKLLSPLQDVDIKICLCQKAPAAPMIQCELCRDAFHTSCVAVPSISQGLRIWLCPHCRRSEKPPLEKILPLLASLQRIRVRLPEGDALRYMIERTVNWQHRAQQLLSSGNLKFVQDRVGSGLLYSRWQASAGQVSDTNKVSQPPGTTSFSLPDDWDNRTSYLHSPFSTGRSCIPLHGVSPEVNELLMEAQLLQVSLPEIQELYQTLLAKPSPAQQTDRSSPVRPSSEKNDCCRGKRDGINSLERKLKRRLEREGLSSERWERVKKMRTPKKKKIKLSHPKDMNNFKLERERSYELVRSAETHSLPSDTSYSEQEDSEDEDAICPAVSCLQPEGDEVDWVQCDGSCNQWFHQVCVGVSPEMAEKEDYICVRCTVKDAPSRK
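Here, H3K4me3 peptide (12.5 µM in substrate mix) is demethylated by KDM5BΔAP, 200 nM final, after 10 min compound exposure. Formaldehyde product is coupled through FDH (0.25 U/mL in mix) to NADH fluorescence; 30-min ΔRFU feeds dose-response curves.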
Numbers without * were called inactive; i = inactive; ! = a repeat was not active. This excerpt belongs to a sample that is enriched for hits. Potency is read from the fitted curve at half-maximal effect.

SMILES	KDM5B inh
CN1CCC(Oc2nccnc2N2CCOCC2)C1 (stereo not given)	i
O=C(NCCc1ccccn1)C1CCC(=O)N(C2CCCCCC2)C1 (stereo not given)	i
CCCCNC(=O)c1nn(C)c2c1CSc1ccccc1-2	i
Cc1ccc(-c2nc(CNC(=O)[C@@H](N)[C@@H](C)O)[nH]c2-c2ccccn2)cc1	i
O=C1NCCCCCCN(C(=O)Nc2ccc3c(c2)OCCO3)[C@H]2CCCC[C@@H]12	i
CCC1Oc2ccc(NC(=O)c3ccc(OC)c(OC)c3)cc2CN(Cc2ccc(Cl)cc2)C1=O (stereo not given)	28.2µM*
O=C(c1cc2c(ccc3ccccc32)o1)N1CCCCC1	i
COc1nccnc1NC1CCN(C(=O)c2cccc(C)c2)CC1	31.6µM*
CCc1ccc2oc(=O)cc(CN3CCN(c4ccccc4)CC3)c2c1	i
Cc1ccc2c(c1)N1C(=O)OC[C@@H]1CCN(C(=O)C1CC1)C2	i
Cc1nn2c(c1-c1ccccc1N1CCCC1)N(C(=O)C1CCOCC1)CCC2	28.2µM*
CCn1c(=O)c2ccnn2c2ccc(C(=O)N3CCN(c4ccccc4)CC3)cc21	i
CC(C)CCNC(=O)c1cccc2ncccc12	i
CCN1CC(CNc2nccc(-c3c(C)nn(C)c3C)n2)CC1=O (stereo not given)	28.2µM*
CC(C)CNc1nc(-c2ccc(Cl)cc2)c(CC(=O)O)s1	i
Cc1cc(C(=O)NC2CC2)c2cc(Br)ccc2n1	i
CNC(=O)N1CCC(C2CCN(C(=O)c3ocnc3C)C2)CC1 (stereo not given)	i
O=C(CC1CCCC1)NCC1CCCO1 (stereo not given)	i
OC1CCCN(c2ccc(-c3nc(-c4cccc(C(F)(F)F)c4)no3)cn2)C1 (stereo not given)	35.5µM*
Cc1cccc(N2CCN(C(=O)c3ccc4c(c3)N(Cc3ccccc3)C(=O)c3ccccc3S4(=O)=O)CC2C)c1 (stereo not given)	i
COc1ccccc1CNC(=O)C1CCN(c2nn3c(=O)cc(C)nc3s2)CC1	i
CN1CCCCC12Cc1ccccc1CN(C(=O)C1CCCC1)C2 (stereo not given)	i
CCC(O)c1cc2n(n1)CCN(C(=O)CCn1cnc3ccccc3c1=O)C2 (stereo not given)	i
COC(=O)[C@H](CC(C)C)NC(=O)Nc1ccc2c(c1)OCCO2	i
COc1nccnc1NC1CCN(C(=O)c2ccco2)CC1	25.1µM*
SMILES	KDM5B inh
O=C1c2c(nc(COc3ccccc3)n2Cc2ccccc2)NCCN1CCOc1ccccc1	i
CS(=O)(=O)N1C[C@@H](C(=O)NC2CCCCCC2)[C@H](c2ccncc2)C1	i
Cc1cc2cc(NC(=O)c3cccc(C#N)c3)ccc2[nH]1	i
CN1C[C@H](O)C[C@H]1c1nnc2n1CCN(C(=O)C1CCCCC1)CC2	i
c1ccc2c(c1)cnn2CCCNc1ncncn1	i
COc1ccc(-c2cc(-c3cccnc3OC)cn3cncc23)cc1	35.5µM*
COCCn1cnc2ccc(-c3ccccc3Oc3ccccc3)nc2c1=O	i
CN1CCN(c2ccc(NC(=O)COc3ccccc3F)cn2)CC1	i
COCCn1ncc(N2CCC(NC(=O)c3ccc(OC)nc3)CC2)cc1=O	i
COc1cc(-c2nc(-c3c(C)noc3C)cc3cc(CN(C)C)oc23)ccn1	35.5µM*
CCOc1ccc(NC(=O)Nc2ccc3nc(N4CCOCC4)cc(C)c3c2)cc1	i
COc1ccc(F)cc1-c1ccccc1CN	i
Cc1ccc(CN2CCC3(CNc4ccccc4[S+](=O)([O-])N3)C2)cc1 (stereo not given)	i
CC(C)C(=O)N1Cc2ccccc2CC2(CCCCN2CC2CCOCC2)C1 (stereo not given)	i
CC(=O)Nc1ccc2c(ccn2CCN2CCOCC2)c1	i
O=C1COCC2(CN1Cc1cccc(OC(F)(F)F)c1)CN(c1nccs1)C2	i
Cc1cc(C)n(CC(=O)N[C@@H]2CN(c3ncccn3)C[C@H]2CN(C)C)n1	28.2µM*
O=C(O)Cn1ccc2cc(OCCc3cccc(-c4ccc(F)cc4F)c3)cnc21	35.5µM*
COc1ccc(C2Cn3nnc(-c4noc(-c5cc(F)ccc5F)n4)c3CO2)cc1 (stereo not given)	17.8µM*
CCOc1ccc2c(n1)CCN(C(=O)Nc1ccc(CC)cc1)C2	i
COc1ccc(-c2noc([C@@H]3CCCN3C(=O)c3cc(F)ccc3F)n2)cc1OC	i
CC1(COc2ccc3[nH]ccc3c2)COc2ccc(C(=O)NCc3cccs3)cc2N1 (stereo not given)	39.8µM*
CCCNc1c(NC(=O)c2cc(OC)cc(OC)c2)c(=O)oc2ccccc12	i
Cc1ccccc1CN1CCC(CN(Cc2cccnc2)C(=O)CN2CCOC2=O)CC1	i
CC(C)CCN1CCC2(CC1)CNC(=O)c1ccccc1O2	i
SMILES	KDM5B inh
CCOc1ccc(C2CCCN2C(=O)c2ccc(-n3cccn3)cc2)cc1 (stereo not given)	i
CNC(=O)c1c(NC(=O)c2nn(-c3ccc(Cl)cc3)ccc2=O)sc2c1CCCC2	i
O=C(CSc1nnc(-c2ccccc2)c(-c2ccccc2)n1)NC1CCCCC1	i
COc1cccc(C2Cn3nnc(-c4nc(-c5ccccc5C)no4)c3CO2)c1 (stereo not given)	i
CC(C)NC(=O)C(C)Sc1ncc(-c2ccc(F)cc2)o1 (stereo not given)	i
COc1ccccc1CC(=O)N1CCN(c2nc(-c3ccc(Cl)cc3)no2)CC1	i
Cn1nccc1C(=O)N1CCN(C2CCN(Cc3cccnc3)C2=O)CC1 (stereo not given)	i
Cc1nn(CC(=O)NCc2ccccc2)c(=O)c2nc(C(C)C)sc12	i
CN(CC(=O)N1CCc2ccccc2C1)S(=O)(=O)c1ccc(F)cc1	i
Cc1ccc(CN2CCCC(c3nc(-c4cccnc4)no3)CCNC(=O)CC2)s1 (stereo not given)	i
CN(Cc1cccnc1)C(=O)CCC[C@@H]1[C@H]2CCCN3CCC[C@@H](CN1Cc1cccnc1)[C@@H]23	22.4µM*
Cc1oc2c(c1C(=O)N1CCOCC1)CN(Cc1cccnc1)CC2	i
Cc1cccc(C)c1NC(=O)Cn1ccn2nc3c(c2c1=O)CCCC3	i
O=C(CN1CCN(Cc2ccccn2)CC1)Nc1cccc2nonc12	i
C=CCCC(CN1CCCOCC1)Oc1ccc(C#N)cn1 (stereo not given)	i
Cc1ccc2cc(/C=C/C(=O)NC3CCCCC3)oc2c1	i
CN1CCCC2(CCN(C(=O)c3cc(=O)[nH]c4ccc(F)cc34)C2)C1=O (stereo not given)	25.1µM*
Cc1noc(C)c1-c1cc2c(cc(C)n2CCN(C)C)c(-c2cccnc2)n1	31.6µM*
COCCOCC(=O)N1[C@@H]2CC[C@H]1CC(NC(=O)c1cnc(C)cn1)C2 (stereo not given in full)	i
Cn1cc(C(=O)C(=O)N2CCCCC2)c2ccccc21	i
COc1ccc(C(=O)N[C@H]2C[C@@H](c3nc(-c4ccncc4)no3)N(C)C2)cc1	i
Cc1cccc(-c2noc(CCC(=O)N3CCc4c(nc(C)[nH]c4=O)C3)n2)c1	i
CCOc1cccc(CNCc2cccnc2)c1OCc1cccs1	i

Bioassay records as filed in PubChem.
